Measurements taken from PubChem BioAssay (NCATS).
Records with an inconclusive call do not appear. Where a call stands in place of a potency, no number is given. Calls of active or inactive are those of the source. Calls follow the shape of the dose curve; as a rule, active = well fitted curve in the direction sought with a large enough effect; inconclusive = small, poorly fitted or top-dose-only effect, or another doubt; inactive = no such curve, though single readings can be large; an effect the other way counts as inactive or inconclusive.

What was measured:
[1] = biological target: Cytochrome P450 3A4 (Homo sapiens) (UniProt P08684); assay: qHTS Assay for Inhibitors and Substrates of Cytochrome P450 3A4 (AID 884); also: nearly all actives have a fitted effect of over 50% in size; also: potency is read from the fitted curve at half-maximal effect
Sequence of Cytochrome P450 3A4 (Homo sapiens) (P08684 whole entry, looked up): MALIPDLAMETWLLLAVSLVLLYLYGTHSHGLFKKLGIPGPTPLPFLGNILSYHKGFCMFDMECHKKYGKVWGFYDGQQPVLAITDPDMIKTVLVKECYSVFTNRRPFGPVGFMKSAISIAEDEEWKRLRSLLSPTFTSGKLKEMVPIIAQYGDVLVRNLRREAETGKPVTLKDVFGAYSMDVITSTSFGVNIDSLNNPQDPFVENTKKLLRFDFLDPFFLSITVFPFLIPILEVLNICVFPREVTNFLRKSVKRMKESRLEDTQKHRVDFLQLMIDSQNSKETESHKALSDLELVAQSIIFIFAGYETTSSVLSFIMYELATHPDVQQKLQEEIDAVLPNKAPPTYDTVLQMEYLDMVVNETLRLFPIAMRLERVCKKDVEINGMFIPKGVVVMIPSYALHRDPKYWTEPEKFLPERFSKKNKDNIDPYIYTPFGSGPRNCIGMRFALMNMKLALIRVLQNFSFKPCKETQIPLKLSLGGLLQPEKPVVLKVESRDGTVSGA
How it was run: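 Luminescent readout of luciferin produced by CYP3A4 (20 nM) dealkylation of Luciferin-PPXE, 25 uM (its KM). NADPH-driven reaction ran 60 min at RT after 10 min compound preincubation; data scaled to 57 uM ketoconazole as 100% inhibition.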

[2] = Confirmation and Secondary Assay for Modulators of Hemoglobin Beta Chain Splicing at IVS2 654 locus (AID 910);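 also: HeLa cells stably carrying EGFP split by mutant beta-globin IVS2-654 intron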
How it was run: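 HeLa cells stably expressing EGFP interrupted by β-globin IVS2-654 intron, seeded overnight in Opti-MEM/2% FCS, then treated 2 days at 37 °C. Restored splicing read as total peak GFP intensity per well by laser scanning cytometry (488 nm excitation, 500–520 nm emission); 500 nM antisense PNA as control.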

[3] = Confirmation and Secondary Assay for Modulators of Hemoglobin Beta Chain Splicing at IVS2 705 locus (AID 930);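 also: HeLa cells stably expressing the EGFP-705 splicing reporter; GFP fluorescence per well restored by corrected splicing of the IVS2-705 intron in EGFP; series mostly up to about 46 µM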
How it was run: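 Stable HeLa line with EGFP disrupted by mutant beta-globin intron 2 (705). Overnight attachment, then 2 days of compound at 37C, 5% CO2. Signal: peak GFP intensity summed over objects 5-250 µm.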

[4] = biological target: Ubiquitin carboxyl-terminal hydrolase 1 (Homo sapiens) (UniProt O94782); assay: Inhibitors of USP1/UAF1: Pilot qHTS (AID 504865);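 also: rhodamine fluorescence freed from ubiquitin-rhodamine substrate followed over time; top concentration of the series differs between compounds; nearly all actives have a fitted effect of over 35% in size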
Sequence of Ubiquitin carboxyl-terminal hydrolase 1 (Homo sapiens) (O94782 whole entry, looked up): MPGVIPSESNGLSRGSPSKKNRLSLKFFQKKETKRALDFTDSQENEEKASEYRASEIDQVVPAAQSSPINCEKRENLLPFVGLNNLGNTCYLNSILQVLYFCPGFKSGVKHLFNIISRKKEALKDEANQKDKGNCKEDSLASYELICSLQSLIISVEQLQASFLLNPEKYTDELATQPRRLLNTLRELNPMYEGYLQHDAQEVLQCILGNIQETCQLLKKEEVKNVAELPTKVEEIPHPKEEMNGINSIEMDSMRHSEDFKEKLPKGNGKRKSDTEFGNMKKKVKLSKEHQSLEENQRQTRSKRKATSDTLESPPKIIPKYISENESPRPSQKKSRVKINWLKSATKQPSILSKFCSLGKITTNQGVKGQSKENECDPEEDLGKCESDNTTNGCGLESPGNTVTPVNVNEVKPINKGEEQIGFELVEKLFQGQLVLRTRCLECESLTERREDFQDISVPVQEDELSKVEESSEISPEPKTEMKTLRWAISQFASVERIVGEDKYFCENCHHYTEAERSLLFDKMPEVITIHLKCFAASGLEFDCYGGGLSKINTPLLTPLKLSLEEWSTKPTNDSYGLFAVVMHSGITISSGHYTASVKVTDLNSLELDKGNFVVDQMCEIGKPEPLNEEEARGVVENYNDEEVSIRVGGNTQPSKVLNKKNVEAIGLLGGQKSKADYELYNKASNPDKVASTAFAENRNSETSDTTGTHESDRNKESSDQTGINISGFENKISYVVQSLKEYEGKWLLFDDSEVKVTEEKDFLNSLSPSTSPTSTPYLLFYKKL
How it was run: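 USP1/UAF1 complex at 1 nM preincubated 15 min at room temperature with compound, then Ub-Rho substrate added at 150 nM final. Fluorescence (480/540 nm) read kinetically in 50 mM HEPES pH 7.8, 0.5 mM EDTA, 1 mM TCEP, 0.1 mg/ml BSA, 0.01% Tween-20.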

[5] = biological target: Cytochrome P450 3A4 (Homo sapiens) (UniProt P08684); assay: qHTS Assay for Activators of Cytochrome P450 3A4 (AID 885); also: nearly all actives have a fitted effect of over 65% in size
How it was run: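 Using 20nM recombinant human CYP3A4 in potassium phosphate (200mM), substrate Luciferin-PPXE at 25uM, luminescent luciferin detection followed a 60-min RT NADPH reaction; data scaled to 57 uM ketoconazole.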

## O=C(O)/C=C/C=C/c1ccccc1
[1]
  Potency: inactive
[2]
  outcome: inactive
[3]
  outcome: inactive
[4]
  Potency: inactive

## CC(=O)OC1CC(OC(C)=O)[C@]2(C)C(CC(OC(C)=O)[C@@]3(C)C4=CC(=O)OC(c5ccoc5)[C@]4(C)CCC32)C1(C)C (some centres undefined)
[1]
  Potency: 10 µM (active)
[2]
  outcome: inactive
[3]
  outcome: inactive
[4]
  Potency: inactive

## Cc1onc(-c2c(Cl)cccc2Cl)c1C(=O)NC1C(=O)N2C1SC(C)(C)C2C(=O)O (centres undefined)
[1]
  Potency: inactive
[2]
  outcome: inactive
[3]
  outcome: inactive
[4]
  Potency: inactive

## O=C(O)C(S)[C@@H](S)C(=O)O (some centres undefined)
[1]
  Potency: inactive
[2]
  outcome: inactive
[3]
  outcome: inactive
[4]
  Potency: inactive

## COc1cc2c(cc1OC)C(=O)OC2
[5]
  Potency: inactive
[2]
  outcome: inactive
[3]
  outcome: inactive
[4]
  Potency: inactive

## C=C1C([C@@]2(C)C(OC(C)=O)CC(=O)O[C@@](C)(COC(C)=O)C2CC(=O)OC)C(OC=O)C(OC(=O)C(O)C(C)CC)[C@]2(C)C(c3ccoc3)CC(=O)C12O (some centres undefined)
[5]
  Potency: inactive
[2]
  outcome: inactive
[3]
  outcome: inactive
[4]
  Potency: inactive

## COC(=O)c1c(C)cc(O)cc1O
[5]
  Potency: inactive
[2]
  outcome: inactive
[4]
  Potency: inactive

## C=C1C(=O)C23C(O)C1CCC2[C@]12COC3(O)C(O)C1C(C)(C)CC[C@H]2O (some centres undefined)
[1]
  Potency: inactive
[2]
  outcome: inactive
[3]
  outcome: inactive
[4]
  Potency: inactive

## CSCCC(N)C(=O)NC(CC(C)C)C(=O)NC(Cc1ccccc1)C(=O)O (centres undefined)
[1]
  Potency: inactive
[2]
  outcome: inactive
[3]
  outcome: inactive
[4]
  Potency: inactive

## CO[C@@]1(NC(=O)Cc2cccs2)C(=O)N2C(C(=O)O)=C(COC(N)=O)CSC21 (some centres undefined)
[1]
  Potency: inactive
[2]
  outcome: inactive
[3]
  outcome: inactive
[4]
  Potency: inactive

## Oc1ccc2c(c1)OCC1c3cc4c(cc3OC21)OCO4 (centres undefined)
[5]
  Potency: inactive
[2]
  outcome: inactive
[4]
  Potency: inactive

## O=C(O)c1cc2ccccc2[nH]1
[1]
  Potency: inactive
[2]
  outcome: inactive
[3]
  outcome: inactive
[4]
  Potency: inactive

## Cn1c(=O)[nH]c(=O)c2[nH]cnc21
[1]
  Potency: inactive
[2]
  outcome: inactive
[3]
  outcome: inactive
[4]
  Potency: inactive

## Nc1nc(=O)n(C2OC(CO)C(O)C2O)cc1Cl (centres undefined)
[1]
  Potency: inactive
[2]
  outcome: inactive
[3]
  outcome: inactive
[4]
  Potency: inactive
